Measurements reported in PubChem BioAssay (EPA / NIEHS).
Values joined by “and” are separate entries in the source; they are usually repeats but may differ in a detail not shown here. Identical values can stand only once. Inconclusive results are not listed. Active and inactive are the calls of the source. The calls were made as follows: active = hit-call score of the fitted dose curve at least 0.9, where 1 is the maximum; inconclusive = response in the unintended direction; inactive = score below 0.9.

Each molecule was assayed on Cytochrome P450 3A4 (Homo sapiens) (UniProt P08684) (assay: CLD_CYP3A4_48hr: CellzDirect (CLD) Gene Expression Assay for xenobiotic metabolism (CYP3A4) at 48 hours (AID 2283698)).
Sequence of Cytochrome P450 3A4 (Homo sapiens) (P08684 whole entry, looked up): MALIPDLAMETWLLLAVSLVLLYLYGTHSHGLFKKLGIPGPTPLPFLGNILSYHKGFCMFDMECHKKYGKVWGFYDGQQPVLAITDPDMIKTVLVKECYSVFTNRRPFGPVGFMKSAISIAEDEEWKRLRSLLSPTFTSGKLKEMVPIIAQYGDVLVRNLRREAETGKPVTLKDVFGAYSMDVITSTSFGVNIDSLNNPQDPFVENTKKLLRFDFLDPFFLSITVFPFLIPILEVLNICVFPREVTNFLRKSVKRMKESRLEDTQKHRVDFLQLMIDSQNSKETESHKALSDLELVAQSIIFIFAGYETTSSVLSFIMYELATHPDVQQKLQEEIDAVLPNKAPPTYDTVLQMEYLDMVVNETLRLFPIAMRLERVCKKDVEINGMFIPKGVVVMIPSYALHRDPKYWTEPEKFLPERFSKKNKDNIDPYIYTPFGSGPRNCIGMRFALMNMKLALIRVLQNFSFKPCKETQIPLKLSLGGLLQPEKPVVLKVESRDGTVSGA
Procedure: CLD_48hr is a cell-based, multiplexed-readout assay that uses hepatocyte, a human liver primary cell, with measurements taken at 48 hours after chemical dosing in a 96-well plate.CLD_CYP3A4_48hr is one of 16 assay component(s) measured or calculated from the CLD_48hr assay. It is designed to make measurements of mRNA induction, a form of inducible reporter, as detected with chemiluminescence signals by Quantitative Nuclease Protection Assay (qNPA) technology.Data from the assay component CLD_CYP3A4_48hr was analyzed at the endpoint, CLD_CYP3A4_48hr, in the positive analysis fitting direction relative to DMSO as the negative control and baseline of activity. Using a type of inducible reporter, gain-of-signal activity can be used to understand changes in the reporter gene as they relate to the gene CYP3A4. Furthermore, this assay endpoint can be referred to as a primary readout. To generalize the intended target to other relatable targets, this assay endpoint is annotated to the cyp intended target family, where subfamily is xenobiotic metabolism.
Human hepatocyte cultures were treated daily for two consecutive days with fresh dosing solutions containing appropriate concentrations of the 320 ToxCast chemicals (chemical identities were blinded to CellzDirect and other ToxCast collaborators), vehicle control (0.2% DMSO), and positive control inducers as summarized in Table 1. Due to the large number of treatment groups and chemicals examined, the ToxCast chemicals were divided into two groups (spanning two independent cultures of hepatocytes from separate donor preparations (Hu778: ToxCast plates 1 and 2; Hu776: ToxCast plates 3 and 4). Each preparation of human hepatocyte cultures was treated with respective vehicle control, medium only control, set of six positive controls/reference chemicals for the five hepatic receptor pathways, and a subset of eight of the ToxCast chemicals (indoxacarb, pyrithiobac-sodium, norflurazon, cyhalofop-butyl, methomyl, thiram, acetochlor, and propiconazole). These replicate data, coupled with internal replicates designed within the blinded ToxCast chemical library, provided additional data to evaluate interindividual differences between hepatocyte preparations and their potential impact on chemical profiles.Cell morphology and integrity were evaluated using phase-contrast microscopy as an indicator of hepatocyte cell health (Tyson & Green, 1987). Cultures for each treatment group (i.e., media, vehicle [0.2% DMSO], positive control inducers [multiple concentrations], and the ToxCast chemicals [multiple concentrations]) were observed and cell morphology was assessed relative to vehicle control cultures at each harvest time point (0, 6, 24, or 48 h). […] Images were evaluated at the conclusion of the study to assess changes in cell integrity and account for the effects of chemical exposure on uncharacteristic changes in concentration-dependent gene expression profiles. The results from these determinations of apparent cytotoxicity were annotated (yes/no) alongside the corresponding qNPA data for reference.At the conclusion of each treatment period, hepatocyte cultures (96-well) were washed with 1 volume of HBSS, lysed by addition of 25 ul ArrayPlate lysis buffer (HTG, Tucson, AZ), and 70 ul/well of Denaturation Oil, denatured by incubation at 95C for 10 min, and frozen at approximately -70C until analysis by nuclease protection assay (qNPA) (Roberts et al., 2007). For qNPA analysis, cell lysates were thawed at 50C for approximately 30 min, qNPA probes were added, and samples were incubated at 95C for 10 min to begin the detection process by denaturing the target RNA, dissociating the duplexes and secondary structure hybridization. At the conclusion of the hybridization period, S1 nuclease reagent was added to each sample to digest all nonprotected nucleotides at 50C for 60-90 min. […]
`COP(N)(=O)SC` (stereo not drawn) was tested, and the outcome was “inactive”. `N#CC(CCc1ccc(Cl)cc1)(Cn1cncn1)c1ccccc1` (stereo not drawn) was tested, and the AC50 was 0.736 µM (active). For `COc1nc(C)nc(NC(=O)NS(=O)(=O)c2ccccc2CCC(F)(F)F)n1`, the AC50 was 20 µM (active) and 4.16 µM (active) and 3.34 µM (active). With `COc1nc(NC(C)C)nc(NC(C)C)n1` the AC50 was 6.77 µM (active). For `O=C(O)c1nc(Cl)ccc1Cl`, the outcome was “inactive”. For `C#CCOS(=O)OC1CCCCC1Oc1ccc(C(C)(C)C)cc1` (stereo not drawn), the AC50 was 3.74 µM (active). With `CCCCOC(=O)c1ccccc1C(=O)OCCCC` the outcome was “inactive”. For `OC(c1ccc(Cl)cc1)(c1cncnc1)c1ccccc1Cl` (stereo not drawn), the AC50 was 0.443 µM (active). For `CCNc1nc(Cl)nc(NC(C)C)n1`, the AC50 was 14.2 µM (active). For `CCOC(=O)C(Cl)Cc1cc(-n2nc(C)n(C(F)F)c2=O)c(F)cc1Cl` (stereo not drawn), the AC50 was 4.77 µM (active). For `CCOP(=S)(OCC)SCn1c(=O)oc2cc(Cl)ccc21`, the AC50 was 4.1 µM (active). With `CCCC1COC(Cn2cncn2)(c2ccc(Cl)cc2Cl)O1` (stereo not drawn) the AC50 was 2.06 µM (active). In the case of `Oc1ccccc1-c1ccccc1`, the outcome is reported as “inactive”. In the case of `CC1=C(C(=O)Nc2ccccc2)SCCO1`, the outcome is reported as “inactive”. With `CON(C)C(=O)Nc1ccc(Cl)c(Cl)c1` the outcome was “inactive”. `CCOc1cc(Oc2ccc(C(F)(F)F)cc2Cl)ccc1[N+](=O)[O-]` was tested, and the AC50 was 5.16 µM (active). In the case of `CC(C)(C)c1ccc(CSc2cnn(C(C)(C)C)c(=O)c2Cl)cc1`, the outcome is reported as “inactive”. `CC(C)C1(C)N=C(c2nc3ccccc3cc2C(=O)O)NC1=O` (stereo not drawn) was tested, and the outcome was “inactive”. For `COC(=O)C(C)Oc1ccc(Oc2ccc(Cl)cc2Cl)cc1` (stereo not drawn), the outcome was “inactive”. With `CC1COC(Cn2cncn2)(c2ccc(Oc3ccc(Cl)cc3)cc2Cl)O1` (stereo not drawn) the outcome was “inactive”. `CNC(=O)ON=CC(C)(C)SC` was tested, and the outcome was “inactive”. `CCCCC(CC)COC(=O)c1ccccc1C(=O)OCC(CC)CCCC` (stereo not drawn) was tested, and the outcome was “inactive”. With `Cc1c(F)c(F)c(COC(=O)C2C(/C=C(\Cl)C(F)(F)F)C2(C)C)c(F)c1F` (stereo not drawn) the AC50 was 20 µM (active). With `CCc1nn(C)c(C(=O)NCc2ccc(C(C)(C)C)cc2)c1Cl` the AC50 was 20 µM (active). In the case of `Cc1cc(Cl)ccc1OCC(=O)O`, the outcome is reported as “inactive”. `CCOC(=O)CC(SP(=S)(OC)OC)C(=O)OCC` (stereo not drawn) was tested, and the outcome was “inactive”. `N#Cc1nn(-c2c(Cl)cc(C(F)(F)F)cc2Cl)c(N)c1S(=O)C(F)(F)F` (stereo not drawn) was tested, and the AC50 was 1.1 µM (active). In the case of `CCNc1nc(Cl)nc(NCC)n1`, the outcome is reported as “inactive”. With `COC(=O)c1ccccc1C(=O)OC` the outcome was “inactive”. For `CCCCNC(=O)OCC#CI`, the outcome was “inactive”. For `CC(C)Oc1cc(-n2nc(C(C)(C)C)oc2=O)c(Cl)cc1Cl`, the AC50 was 1.9 µM (active). For `COc1cnc(OC)n2nc(NS(=O)(=O)c3c(OCC(F)F)cccc3C(F)(F)F)nc12`, the AC50 was 20 µM (active). For `Fc1ccc(Oc2ccnc3cc(Cl)cc(Cl)c23)cc1`, the outcome was “inactive”. With `COP(=S)(OC)Oc1nc(Cl)c(Cl)cc1Cl` the outcome was “inactive”. `COc1nc(C)nc(NC(=O)NS(=O)(=O)c2ccccc2Cl)n1` was tested, and the outcome was “inactive”. `COC(=O)C=C(C)OP(=O)(OC)OC` was tested, and the outcome was “inactive”. With `CC(Oc1ccc(Cl)cc1Cl)C(=O)O` (stereo not drawn) the outcome was “inactive”. In the case of `CCCN(CCC)c1c([N+](=O)[O-])cc(S(N)(=O)=O)cc1[N+](=O)[O-]`, the AC50 is reported as 10 µM (active).
